Compound activity as filed in PubChem BioAssay.
HepG2 viability = HepG2 cytotoxicity, counter-screen for TGF-b inhibitors; HepG2 CAGA-GFP viability, ATP luminescence, 18 h; Potency, µM (doses to about 46.1 µM), usual class: cytotoxic; hit rate 0.76% among 410,000; AID 588856
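CellTiter-Glo luminescence gave cytotoxicity after 18 hours at 37 degrees C. The cells were HepG2 CAGA-GFP in 1% FBS DMEM, stimulated with 500 pg/mL TGF-beta after compound addition. %Activity was normalised to no-cell wells (complete cell-killing) and DMSO (no toxicity), and curves were fitted and classified.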
Nrf2 activator = activators of Nrf2 (ARE) signaling; AREc32 ARE-luciferase reporter (MCF7-derived line), luminescence, 24 h; Potency, µM (doses to about 46.1 µM), most hits filed as activators; hit rate 0.31% among 410,000; AID 624171; also: nearly all actives have a fitted effect of over 65% in size
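ARE activation measured as luciferase luminescence (Steady-Glo, 30 min RT) in AREc32_Fluc cells after 24 hr compound exposure at 37 deg C, 5% CO2; cells seeded overnight at 1000/well in OPTI-MEM, 5% FBS.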
Nrf2 inh = Nrf2 pathway inhibition; A549 ARE-Fluc reporter, luciferase luminescence, 18-24 h; Potency, µM (titrated, usually from 46 µM), actives largely listed as inhibitors; hit rate 2.1% among 360,000; also: nearly all actives have a fitted effect of over 60% in size
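Concentration-response testing used A549 ARE_Fluc cells at 5000 cells/well. Following an 18-24 h compound incubation, viability was read by fluorescence (Ex 405/Em 525) and luciferase output by luminescence.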
TGFb SMAD3 inh = inhibitors of TGF-b signaling | HepG2 CAGA-GFP TGF-b/SMAD3 reporter, GFP fluorescence, 18 h; TGF-beta stimulated, 500 pg/mL final | Potency, µM (series often up to 46.1 µM), hits mostly inhibitors | hit rate 1.2% among 410,000 | AID 588855; also: nearly all actives have a fitted effect of over 65% in size
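Using HEPG2 CAGA-GFP reporter cells at 1000 cells/well, we pinned test compounds, stimulated with recombinant TGF-beta (500 pg/mL final) and measured total well GFP after 18 h.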
A549 tox-1 = A549 cytotoxicity, counter-screen for Nrf2 inhibitors | A549 ARE-Fluc cells, CellTiter-Fluor viability, 18-24 h | Potency, µM (doses to about 46 µM), most hits filed as inhibitors | hit rate 0.16% among 390,000 | AID 504648
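Cytotoxicity counterscreen: CellTiter-Fluor fluorescence was measured in A549 ARE_Fluc cells after 18-24 h of compound exposure in a concentration series. The subsequent BugLite luminescent read reports ARE-luciferase activity.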
FLuc enzyme inh = firefly luciferase inhibition, Nrf2 hit validation; purified firefly luciferase, luminescence inhibition; Potency, µM (series often up to 57.5 µM), actives largely listed as inhibitors; hit rate 4% among 1,400; shares compounds with Nrf2 inh; also: nearly all actives have a fitted effect of over 65% in size
Target sequence (P08659 whole entry, looked up): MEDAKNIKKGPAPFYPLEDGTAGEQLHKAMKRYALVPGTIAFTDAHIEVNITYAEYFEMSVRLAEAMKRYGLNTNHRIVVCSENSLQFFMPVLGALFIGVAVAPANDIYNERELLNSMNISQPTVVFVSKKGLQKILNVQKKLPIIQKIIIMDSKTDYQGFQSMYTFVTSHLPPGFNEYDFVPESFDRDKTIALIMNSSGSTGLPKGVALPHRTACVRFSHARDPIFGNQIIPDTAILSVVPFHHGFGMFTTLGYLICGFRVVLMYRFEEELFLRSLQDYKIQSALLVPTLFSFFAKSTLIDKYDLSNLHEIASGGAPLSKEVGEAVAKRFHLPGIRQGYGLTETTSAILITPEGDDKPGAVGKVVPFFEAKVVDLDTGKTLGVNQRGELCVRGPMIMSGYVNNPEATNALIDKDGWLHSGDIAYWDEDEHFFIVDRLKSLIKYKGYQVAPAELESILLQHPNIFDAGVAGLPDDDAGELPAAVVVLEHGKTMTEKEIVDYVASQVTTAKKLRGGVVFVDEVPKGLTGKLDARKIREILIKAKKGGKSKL
A549 tox-2 = A549 cytotoxicity, Nrf2 inhibitor counterscreen. hit rate 2% among 1,400. shares compounds with Nrf2 inh. A549 ARE-Fluc cells, cytotoxicity counterscreen. Potency, µM (top dose mostly 46.1 µM), hits mostly inhibitors;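 also: cells exposed to compounds for 18 to 24 hours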
Nrf2 ARE inh = Nrf2 inhibition confirmed, A549 ARE-luciferase. shares compounds with Nrf2 inh. A549 ARE-firefly luciferase reporter, luminescence. Potency, µM (top dose mostly 46.1 µM), usual class: inhibitors. hit rate 74% among 1,400; also: nearly all actives have a fitted effect of over 65% in size
Each line names hits and unclear results; the compound was inactive in the other large screens (follow-up assays come after a bar, where shown). Only some compounds are listed: those with a hit (about 3.6% of all), similar ones and a draw of the others. Calls follow the shape of the dose curve; as a rule, active = well fitted curve in the direction sought with a large enough effect; inconclusive = small, poorly fitted or top-dose-only effect, or another doubt; inactive = no such curve, though single readings can be large; an effect the other way counts as inactive or inconclusive.

CSc1ccc(CCNc2ncnc3onc(-c4ccc(Cl)cc4)c23)cc1	Nrf2 inh 9.2µM, TGFb SMAD3 inh inconclusive | FLuc enzyme inh inactive | A549 tox-2 inactive | Nrf2 ARE inh inconclusive
COC(=O)CCn1nnc(-c2ccc(C(C)C)cc2)n1	Nrf2 inh 0.52µM | FLuc enzyme inh 11µM | A549 tox-2 inactive | Nrf2 ARE inh 0.58µM
CCc1nc2ccc(C(=O)NCCN3CCNC3=O)cn2c1N(CCC(C)C)CCN(C)C	none (no result: Nrf2 inh, A549 tox-1)
CCN(CC)c1ccc(NC(=O)CSc2nc(-c3cccs3)cc(C(F)(F)F)n2)cc1	none
O=[N+]([O-])c1ccc(S(=O)(=O)CC2CSc3nc4ccccc4n32)cc1 (centres undefined)	Nrf2 inh 5.2µM | FLuc enzyme inh inactive | A549 tox-2 inconclusive | Nrf2 ARE inh 2.1µM
O=C(Nc1nc(-c2ccccc2)cs1)C1CCCN(S(=O)(=O)c2cccc([N+](=O)[O-])c2)C1 (centres undefined)	Nrf2 inh inconclusive
CC(=NNC(=S)N1CC2CCC(CC2)C1)c1ccncn1	Nrf2 inh 1.3µM, TGFb SMAD3 inh inconclusive, A549 tox-1 16µM | FLuc enzyme inh 11µM | A549 tox-2 inconclusive | Nrf2 ARE inh 0.37µM
CC1CCN(C(=O)CSc2nc3c(cnn3-c3ccccc3)c(=O)[nH]2)CC1	Nrf2 inh 5.8µM | FLuc enzyme inh inactive | A549 tox-2 inactive | Nrf2 ARE inh inactive
CCN1CCN(Cc2ccc(NC(=O)c3cc(NC(=O)c4cc(-c5ccc(OC)cc5)n[nH]4)cc(OC)c3)cc2C(F)(F)F)CC1	TGFb SMAD3 inh inconclusive
COc1cc(-n2nc(C)c3c2OC(N)=C(C#N)C3c2ccccc2)c(Cl)c(Br)c1O (centres undefined)	TGFb SMAD3 inh inconclusive
Cc1ccc(-n2cc(C(=O)c3cc(Cl)ccc3O)cc(C#N)c2=O)cc1	TGFb SMAD3 inh inconclusive
Cc1ccc(-c2nc3cc(NC(=O)c4cc5ccccc5o4)ccc3o2)cc1	none
Cc1nn(Cc2ccc(Cl)cc2)c(C)c1NC(=O)CSc1nc2c(c(C(F)(F)F)n1)CCc1ccccc1-2	HepG2 viability 0.63µM, Nrf2 inh 9.2µM, A549 tox-1 inconclusive | FLuc enzyme inh inactive | A549 tox-2 inconclusive | Nrf2 ARE inh inconclusive
Cn1nnnc1Sc1ncnc2scc(-c3ccc(-c4ccccc4)cc3)c12	Nrf2 activator inconclusive, TGFb SMAD3 inh inconclusive
O=C(Nc1cccc(Cl)c1)C(Cc1ccccc1)n1cccc1 (centres undefined)	Nrf2 inh inconclusive, TGFb SMAD3 inh inconclusive
O=C(CCc1ccccc1)NNC(=O)c1ccccn1	Nrf2 inh inconclusive
CCCCn1c2c(c(=N)c3c1CCC3)CCC2	Nrf2 inh 2.6µM, TGFb SMAD3 inh inconclusive | FLuc enzyme inh inactive | A549 tox-2 inactive | Nrf2 ARE inh 6.5µM
NC(=O)C12C(=O)NC(=O)C1(C(=O)O)C21CCCC1 (centres undefined)	none
Cc1ccnc(SCC(=O)Nc2sc3c(c2C#N)CCCC3)n1	Nrf2 inh 9.2µM | FLuc enzyme inh inactive | A549 tox-2 inactive
CC(=O)c1ccc(S(=O)(=O)N2CCN(CCOc3ccc(Br)cc3)CC2)cc1	Nrf2 inh 4.1µM, TGFb SMAD3 inh inconclusive, A549 tox-1 inconclusive | FLuc enzyme inh inactive | A549 tox-2 inactive | Nrf2 ARE inh 5.8µM
O=C(Nc1ccc(F)cc1)c1ccc(Cn2nc(N3CCN(c4ccccc4)CC3)ccc2=O)o1	Nrf2 inh 8.2µM, TGFb SMAD3 inh inconclusive, A549 tox-1 inconclusive | FLuc enzyme inh inactive | A549 tox-2 inactive | Nrf2 ARE inh 2.6µM
CC(=O)NCCc1nc2ccccc2n1CCOc1ccccc1C	none
Cn1nc(C(C)(C)C)cc1C(=O)NCc1cc(F)cc2c1OCOC2	Nrf2 inh inconclusive, TGFb SMAD3 inh inconclusive | FLuc enzyme inh inactive | A549 tox-2 inactive | Nrf2 ARE inh 3.7µM
CC(=O)OCC(=O)[C@@]1(O)CC[C@H]2[C@@H]3C[C@H](C)C4=CC(=O)C=C[C@]4(C)[C@H]3[C@@H](O)C[C@@]21C	Nrf2 inh 0.052µM | FLuc enzyme inh inactive | A549 tox-2 inactive | Nrf2 ARE inh 0.052µM
CC1(/[N+]([O-])=C/c2ccc(Cl)cc2Cl)CCCCC1=O (centres undefined)	none
Oc1ccc2ccccc2c1C=Nc1ccc(N2CCOCC2)cc1	none
COc1cc2ccnc(Cc3cccc(OC)c3OC)c2cc1OC	Nrf2 inh 3.7µM | FLuc enzyme inh inactive | A549 tox-2 inactive | Nrf2 ARE inh 16µM
C=CC[n+]1c(/C=C2\C=Cc3cc(C)ccc3N2CC)ccc2ccccc21	HepG2 viability 14µM, Nrf2 inh 4.6µM, TGFb SMAD3 inh 4µM, A549 tox-1 inconclusive | FLuc enzyme inh inactive | A549 tox-2 15µM | Nrf2 ARE inh 2.3µM
COc1ccc(/C=N/NC(=O)c2ccc(N(C)S(=O)(=O)c3ccccc3)cc2)c(OC)c1	none
Cc1nc(CN(C)C(=O)c2cc(COc3ccc4ncccc4c3)on2)cs1	Nrf2 inh 2.9µM | FLuc enzyme inh inactive | A549 tox-2 inactive | Nrf2 ARE inh inactive
CCN(Cc1cccc(S(=O)(=O)O)c1)c1ccc(C(=C2C=CC(=[N+](CC)Cc3cccc(S(=O)(=O)O)c3)C=C2)c2ccc(O)cc2S(=O)(=O)O)cc1	TGFb SMAD3 inh inconclusive (no result: Nrf2 activator, Nrf2 inh, A549 tox-1) | FLuc enzyme inh 9.5µM | A549 tox-2 inconclusive | Nrf2 ARE inh 8.2µM
CN(Cc1ccccc1)C(=O)c1cccc(NC(=O)Cc2ccc(NC(=O)C3CCCN(C(=O)C4CC4)C3)cc2)c1 (centres undefined)	none
O=C(Nc1ccc(S(=O)(=O)Nc2nccs2)cc1)/C(=C/c1ccccc1Cl)NC(=O)c1ccccc1	none
O=C(CSc1nnc(Cn2nnc3ccccc32)o1)N(Cc1ccc(Cl)cc1)c1ccccc1	Nrf2 inh 5.8µM, A549 tox-1 inconclusive | FLuc enzyme inh inactive | A549 tox-2 inactive | Nrf2 ARE inh 9.2µM
COc1ccc(NS(=O)(=O)c2cccc(NC(=O)c3ccc(Cl)nc3)c2)cc1	Nrf2 inh 0.58µM, TGFb SMAD3 inh inconclusive, A549 tox-1 inconclusive | FLuc enzyme inh inactive | A549 tox-2 inactive | Nrf2 ARE inh 1.6µM
